In the supplement of paper PMC11417369:
± gives the standard deviation of the averaged measurements. The full ranking holds about 25,000 sequences; the median of “ln(normalized median fluorescence intensity)” is about 8.6, and the highest 2% start at about 10. The entries come from a sample that favours the highest values as a whole.

The sequences below were run on PfAP2-EXP AP2 domain (GST-tagged) (assay: gcPBM binding intensity (ln(normalized median fluorescence intensity)); higher = stronger DNA binding).
Outline: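 Binding of GST-tagged P. falciparum DNA-binding domains, expressed in E. coli and used at about 25 μg on average, was carried out for 1 h in 1× PBS containing 1% milk, 0.2 mg/ml BSA, 0.5% salmon testes DNA and 0.03% Triton X-100. The target was an Agilent 4 × 180k array of primer-extended double-stranded 36-bp intergenic genomic probes plus negative controls, read with Alexa488 anti-GST antibody at 488 nm. Binding intensity is the highest Masliner-normalised natural-log median intensity across replicate spots of either probe orientation.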

Sequence | gcPBM binding intensity (ln)
TGAAATGATATATAAACACACATATATAAATATGTA [CACACA_site7616] | 8.18 ± 0.42
AAAGCACCCAAGAATACACACAAATATTATAAAAAA [CACACA_site111] | 8.57 ± 0.58
TAAAATTTTTTTGTTTGTACATATATATATATAATA [XGTACX_site5609] | 8.72 ± 0.52
AAAATGTACTTTTTCTAAAGAGTAATGATGCTTGAT [CACACA_negctrl_site1124] | 8.52 ± 0.45
AAGAACAAACAAAATAGTACAATATATATATATATA [XGTACX_site4258] | 10 ± 0.28
ATATATATATATATATGTACATATATTTATATTTAT [XGTACX_site6179] | 9.99 ± 0.42
AATATATATATATGTGCACACATATATAATATGTAT [CACACA_site716] | 8.53 ± 0.28
ATAAAAAAAGGACACACACACATATATTTATTTATA [CACACA_site7438] | 8.66 ± 0.52
CATATTAATATTATGGGTACATATAAATTTACATTC [XGTACX_site687] | 8.64 ± 0.38
ATATATATATATATATGTACTTATTTATTTTATATA [XGTACX_site8810] | 10.2 ± 0.24
TATATATATATATGTTGTACATATTTAAATGTTTAT [XGTACX_site5437] | 10.2 ± 0.2
ATAAAAAGGAAACACACACACACACCCATATATATA [CACACA_site904] | 8.73 ± 0.44
TATATATATATATATACATGCATTTCTCATGTACAT [TGCATGCA_site621] | 10.2 ± 0.33
AACATATATATAATATGTACATAATATATATAAATG [XGTACX_site1161] | 8.52 ± 0.3
AAATTCATATGAATTTGTACGGACATAAATATCTTC [XGTACX_site1838] | 8.62 ± 0.33
AAAAAAAGAAATAATAAAAAATATATATATATATAT [GTGCAC_negctrl_site702] | 10.1 ± 0.44
ATTTTTTTCTTTTCTTTTTTCTTTTTTTTTTTTGGT [CACACA_negctrl_site1146] | 8.35 ± 0.61
TAAAAGTTCACCTGTACACACATATAAATATGTACA [CACACA_site6901] | 8.47 ± 0.33
ATATATATATATATATGTACATAAACATATATATAT [XGTACX_site1064] | 10.2 ± 0.21
ATTTTTTTTCTTTTTTTTTTACATTTTTTTCTTTTT [CACACA_negctrl_site1289] | 8.51 ± 0.45
CATATTTTATTATATACATGCAATTTTAATATATAT [TGCATGCA_site544] | 8.59 ± 0.25
TAAGGATGAATCCTTTGTACATATATATATATATAT [XGTACX_site1242] | 10.2 ± 0.28
ATTATACTTTCCATTCGTACATATATAAATAAATAA [XGTACX_site6245] | 8.93 ± 0.35
AGGATACACGGACACACACACATATAGATTTATATA [CACACA_site6552] | 8.59 ± 0.52
AGTAGCATATTCTATTGTACATATATATATATATAT [XGTACX_site2980] | 10.2 ± 0.56
